L3MBTL1 inh: inhibitors of human L3MBTL1 | AID 485360 | actives 0.66% (n = 230,000) | Q9Y468 | AlphaScreen L3MBTL1–H3K9me1 peptide binding | Potency, µM (titrated, usually from 57.1 µM), without a hit: top-dose activity, negative = inhibition, usual class: inhibitors; further: on the % scale 0 is the no-effect control and ±100 the full control effect; nearly all actives have a fitted effect of over 60% in size
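AlphaScreen proximity signal between nickel-chelate acceptor and streptavidin donor beads (final 10 ug/mL) reports binding of 50 nM L3MBTL1 to 75 nM biotin-H3 K9me1 peptide; complex incubated with compounds 30 min at room temperature; cefsulodin titration as control.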
HP1b chromo inh: inhibitors of HP1-beta chromodomain binding to methylated histone tails; AlphaScreen HP1-beta / biotin-H3K9me3 peptide binding; Potency, µM (highest dose often 114 µM), for inactives: top-dose activity change, negative = inhibition, hits mostly inhibitors; actives 0.56% (n = 390,000); P83916; further: nearly all actives have a fitted effect of over 70% in size
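Compound inhibition of the preformed complex between 50 nM HP1-beta and 50 nM biotinylated H3K9me3 peptide was read by AlphaScreen. Buffer was PBS pH 7.4 with 0.01% Tween-20. Incubations ran 30 min at room temperature, with 10 ug/mL donor/acceptor beads.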
PLK1 PBD inh: PLK1 (human) polo-box domain binding inhibition; Potency, µM, for the others: max response, negative = inhibition, actives largely listed as inhibitors; Plk1 PBD binding of FITC phosphopeptide, fluorescence polarization; actives 2.8% (n = 360,000); P53350; further: series mostly up to about 57 µM; on the % scale 0 is the no-effect control and ±100 the full control effect; nearly all actives have a fitted effect of over 65% in size
VDR inh: blocks the human vitamin D receptor; P11473; VDR-SRC2-3 peptide fluorescence polarization, 2 h; Potency, µM, inactives show max response, negative = inhibition, usual class: inhibitors; actives 0.93% (n = 400,000); further: on the % scale 0 is the no-effect control and ±100 the full control effect
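Reagent solutions, kept cold and dark, are dispensed first; compounds are then pinned in at 23 nl, plates briefly spun, and incubated 2 h at ambient temperature. Inhibition of VDR–SRC2-3 peptide binding is read by fluorescence polarization.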
JMJD2A Tudor: inhibitors of human JMJD2A Tudor domain. O75164. AlphaScreen JMJD2A-Tudor / H3K4me3 peptide binding. Potency, µM (highest dose often 114 µM), for inactives: at the top dose activity change, negative = inhibition, hits mostly inhibitors. actives 4.4% (n = 390,000). AID 504339; further: on the % scale 0 is the no-effect control and ±100 the full control effect; nearly all actives have a fitted effect of over 50% in size
BAZ2B block: BAZ2B (human) inhibition. Q9UIF8. AlphaScreen BAZ2B-H3K14Ac peptide displacement. Potency, µM (series often up to 114 µM), inactives show at the highest dose activity change, negative = inhibition, most hits filed as inhibitors. actives 4.4% (n = 360,000). AID 504333; further: on the % scale 0 is the no-effect control and ±100 the full control effect; nearly all actives have a fitted effect of over 60% in size
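Protein-peptide AlphaScreen: BAZ2B 50 nM, b-H3K14Ac 50 nM, 1x PBS pH 7.4 + 0.01% Tween-20. Preincubation 30 min RT; cpd 30 min RT (top 110 uM); beads 20 min RT, light-protected.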
* = called active by the depositor; ? = inconclusive; · = not tested or not shown; ! = not confirmed by another sample; [ ] = remark or other dose. Sampled rows, rich in hits. Any-hit rate of the full collection: about 6.9%. The call rests on the fitted dose curve; in most records, active means well fitted curve in the direction sought with a large enough effect; inconclusive means small, poorly fitted or top-dose-only effect, or another doubt; inactive means no such curve, though single readings can be large; an effect the other way counts as inactive or inconclusive. Potency means the concentration at half of the fitted maximal effect.

SMILES	L3MBTL1 inh	HP1b chromo inh	PLK1 PBD inh	VDR inh	JMJD2A Tudor	BAZ2B block
COc1ccc(CCNC(=O)CCCCn2c(=O)c3ccccc3n(Cc3ccc(F)cc3Cl)c2=O)cc1OC	·	12%	·	9%	-14%	1%
C=CCc1ccccc1OCC(O)CN1CCN(c2ccccc2)CC1 (stereo unspecified)	·	-13%	·	-5%	?	50µM*
COc1ccc(CNC(=O)c2nn(-c3ccccc3)cc2OC)cc1	·	13%	-7%	5%	-12%	-3%
CC(C)Cn1c(CN2CCCCC2C)nc2c1c(=O)n(C)c(=O)n2C (stereo unspecified)	2%	12%	-4%	8%	-12%	7%
CCc1nc2c(OCCOc3ccc(F)cc3)cccn2c1N(C)C(=O)CC(C)C	·	·	-4%	·	·	·
COc1cccc(C(=O)NC2C(=O)N3C(C(=O)O)=C(COC(C)=O)CSC23)c1 (stereo unspecified)	?	10%	21µM*	?	-9%	?
CCCCCNc1nc(-c2ccccc2)cs1	·	·	·	·	·	-9%
CCN1/C(=C2\C(=O)N(C)C(=S)N2C)C=Cc2cc(C)ccc21	-23%	-66%	-6%	4%	50µM*	45µM*
Cc1nn(CC(=O)Nc2ccccc2C(F)(F)F)c(=O)c2cccn12	·	?	-2%	-16%	8.9µM*!	22µM*!
CC(C)C[C@@H](CNCC(=O)[C@H](Cc1c[nH]c2ccccc12)NC(=O)c1[nH]cnc1C(=O)N[C@@H](C)CN)NC(=O)c1nc[nH]c1C(=O)N[C@@H](Cc1ccccc1)C(=O)O	·	39%	-7%	-27%	?	·
O=[N+]([O-])c1ccc(-c2nn(-c3ccccc3)cc2/C=N/n2c(-c3cccs3)n[nH]c2=S)cc1	·	33%	-9%	1%	-22%	1%
COc1ccccc1C(=O)N1CCN(Cc2c[nH]c3ccccc23)CC1	·	?	-15%	-5%	18µM*	50µM*
CCOP(=O)(OCC)C(C#N)=C1SCN(c2ccc(Cl)cc2)CS1	-3%	-2%	27µM*	?	79µM*	8%
Clc1ccc(-c2ccccc2)cn1	5%	66%	-16%	0%	-5%	10%
CCOc1ccc(NC2=CC(=O)CC(c3ccco3)C2)cc1 (stereo unspecified)	-10%	-6%	-10%	5%	-34%	-33%
O=[N+]([O-])c1cccc(N/N=C/c2cc([N+](=O)[O-])ccc2O)c1	-9%	7%	-9%	15%	-8%	-24%
CC(=O)Nc1ccc(S(=O)(=O)N2CCN(Cc3ccccc3[N+](=O)[O-])CC2)cc1	·	11%	-11%	-2%	-29%	-32%
COc1ccc(C(=O)NC2(C(F)(F)F)NC(=O)N(CCCc3ccccc3)C2=O)cc1OC (stereo unspecified)	-1%	-1%	27µM*	-9%	79µM*	-4%
COc1ccc(C(=O)Nc2cccc(/C=C(\CCC(=O)O)c3nc4ccccc4s3)c2)cc1	·	32µM*	11µM*	?	-29%[11.4 µM]	79µM*
O=C(Cn1c(=O)n(-c2cccc(C(F)(F)F)c2)c(=O)c2sccc21)NCC1CCCO1 (stereo unspecified)	·	9%	?	-22%	40µM*	-1%
Cc1c(C(=O)NC(=S)Nc2ccc(NC(=O)c3cccs3)cc2)oc2ccccc12	-10%	33%	-6%	-19%	-7%[11.4 µM]	50µM*
CCCCn1c(NC(=O)c2ccccc2)c(C#N)c2nc3ccccc3nc21	-17%	79%	-26%	?	-16%	-7%
O=C1NCN(c2ccccc2)C12CCN(CCCC(c1ccc(F)cc1)c1ccc(F)cc1)CC2	?	-31%	-20%	-4%	40µM*	?
Cc1nn(CC(=O)NCCc2ccc(Cl)cc2)c(=O)c2cccn12	·	8%	27µM*	?	?	-11%
CCOC(=O)c1c(-c2cccc([N+](=O)[O-])c2)csc1N	-6%	-24%	30µM*	-25%	?	50µM*
SMILES	L3MBTL1 inh	HP1b chromo inh	PLK1 PBD inh	VDR inh	JMJD2A Tudor	BAZ2B block
CC(C)(C)N(Cc1ccc2c(c1)OCO2)C(=O)/C=C\S(=O)c1ccccc1 (stereo unspecified)	·	26%	?	71µM*	-17%	·
CCOC(=O)C1=C(COC(=O)CNS(=O)(=O)c2ccc(C)c(C)c2)NC(=O)NC1C (stereo unspecified)	·	·	0%	·	·	·
Cc1ccc(N=Cc2cccc(O)c2O)c(C)c1	32µM*	16µM*	·	20µM*	35µM*	-32%
CCCN(CCC)CC(O)Cn1cc(/C=C/C(=O)c2ccc(C)cc2)c2ccccc21 (stereo unspecified)	·	-1%	·	-1%	?	22µM*
CC(C)Oc1ccc(OCCn2c(S(=O)(=O)O)nc3c(N)ncnc32)cc1	·	24%	-8%	-14%	-17%	-7%
O=C(CSc1nccn1Cc1ccc(Cl)cc1)NC1CCCC1	·	5%[57 µM]	·	-13%	-15%	?
O=c1/c(=C\c2ccc(O)cc2)sc2nc(-c3ccccc3)c(-c3ccccc3)n12	·	50%	-3%	-1%	-18%[11.4 µM]	?
O=C(NCC1CCCO1)c1cc(-c2ccc(F)cc2)no1 (stereo unspecified)	·	14%[57 µM]	0%	?	6%	-12%
Cc1cc(C)c(C(=O)CSc2nnc(N)s2)cc1C	-4%	3%	9.5µM*	?	-9%[11.4 µM]	-12%
Cc1cc(C)c(NC(=O)CSc2nc(=O)n(Cc3cccnc3)c3c2CCC3)c(C)c1	·	24%	·	9%	-15%	0%
NCCC(=O)Nc1cccc(-c2nn3c(=O)cc(N4CCNCC4)nc3s2)c1	·	·	·	·	-29%	·
CC(=O)/C(C[N+]1(C)CCCCC1)=N\O	11%	-32%	?	-8%	35µM*	?
CC(=O)C(C(C)=O)C(NC(=O)c1cccnc1)(C(F)(F)F)C(F)(F)F	-6%	20%	2.7µM*	?	3.5µM*	-24%
CCOC(=O)c1c(/N=C/N(C)C)sc(/C=N/Nc2ccccc2)c1-c1ccccc1	-3%	-11%	24µM*	-20%	?	-4%
Cc1ccc(-n2c(-c3ccccc3)c[n+]3c2CCc2ccccc2-3)c(C)c1	-4%	-7%	-6%	-3%	-14%	-12%
N#Cc1c(-c2ccccc2)cc(-c2ccccc2)nc1SCC(=O)NCC(=O)O	8%	-10%	24µM*	?	-12%	-15%
